Compounds without any hit were thinned out: in the full panel of roughly 83,000, 20% have a hit.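 Interpretation: 100, growth as untreated; towards 0, rising growth inhibition; 0, no net growth; 0 to -100, cell death. Compounds scoring below 10 were considered active.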 Activity calls are given as the source filed them.
What follows are molecules tested on HCT-116 colon (assay: NCI-60 one-dose screen, 48 h (100 = growth as untreated, 0 = no growth, -100 = all killed)). Details: 10 µM unless noted.
In the case of `O=S(=O)(NCCCNc1nccc(-c2c(-c3ccc(F)c(O)c3)nc3sccn23)n1)c1ccc(Cl)cc1`, the growth is reported as 46.3% (inactive).
In the case of `Nc1ccc(S(=O)(=O)c2ccc(Cl)cc2)cc1`, the growth is reported as 97.2% (inactive).
For `O=C1OC(c2ccccc2)=N/C1=C\c1ccc([N+](=O)[O-])cc1`, the growth was 97.8% (inactive).
With `CC(Br)C(Br)c1cc2c(cc1Br)OCO2` (stereo not given) the growth was 88.5% (inactive).
`COc1ncc(-c2ccc3ncnc(Nc4cccc(Cl)c4)c3c2)cc1NS(=O)(=O)CCN1CCOCC1` was tested, and the growth was 29.7% (inactive).
In the case of `CCCCC[C@@H]1Cc2cc(O)c(C(=O)O)c3c2[C@H](C[C@@]2(CCCO2)O3)O1`, the growth is reported as 100% (inactive).
`CC(C)C[C@H](NC(=O)[C@@H](Cc1ccccc1)n1ccc(Nc2ccccc2)cc1=O)B(O)O` was tested, and the growth was -37.9% (active).
`N#CC1=C(N)n2nc(-c3ccncc3)nc2NC1c1cccc2ccccc12` (stereo not given) was tested, and the growth was 87.9% (inactive).
For `O=c1cc(C2NCCc3c2[nH]c2ccccc32)c2c(ccc3ccccc32)o1` (stereo not given), the growth was 42% (inactive).
`CC(C)CCC[C@@H](C)[C@H]1CC[C@H]2[C@@H]3CC[C@H]4C/C(=N/O)CC[C@]4(C)[C@H]3CC[C@]12C` was tested, and the growth was 109% (inactive).
For `COc1ccc(/C=C/C(=O)c2cccc(B(O)O)c2)cc1O`, the growth was 3.16% (active).
With `O=c1oc2c([nH]c3ccc4ccccc4c32)c2ccccc12` the growth was 102% (inactive).
In the case of `O=C(NCCc1c[nH]c2ccccc12)C1Cc2ccccc2CN1C(=O)c1ccco1` (stereo not given), the growth is reported as 102% (inactive).
In the case of `CC/C=C\C[C@H]1C/C=C2/C(=O)C(Cl)=C[C@@H]2C/C=C\CCCC(=O)O1`, the growth is reported as -81% (active).
`C/C(=N\NC(=O)CC#N)c1cc2cc(Cl)ccc2o1` was tested, and the growth was 107% (inactive).
For `O=C(Nc1ccc(F)cc1)c1cc([N+](=O)[O-])ccc1O`, the growth was 66.8% (inactive).
In the case of `CCN(CC)CCSc1c2ccc(Cl)cc2nc2ccc(OC)cc12`, the growth is reported as 50.3% (inactive).
With `O=[N+]([O-])c1ccc(S(=O)(=O)N2CCN(c3ccnc4cc(Cl)ccc34)CC2)c([N+](=O)[O-])c1` the growth was 77.5% (inactive).
For `O=[N+]([O-])c1c(S(=O)(=O)O)cc2cc(S(=O)(=O)O)ccc2c1[N+](=O)[O-]`, the growth was 98.2% (inactive).
In the case of `Clc1nc(Cl)c2ncn(C/C=C/Cn3cnc4c(Cl)nc(Cl)nc43)c2n1`, the growth is reported as 33.3% (inactive).
`CC(C)C[C@H](NC(=O)Cn1ccc(NCc2ccccc2)cc1=O)B(O)O` was tested, and the growth was -47.7% (active).
For `N#Cc1ccc(NC(=O)c2ccc3cccnc3c2O)cc1`, the growth was 20.3% (inactive).
`Nc1nc(N)c2nc(CNc3ccc(C(=O)CC(CCC(=O)O)C(=O)O)cc3)cnc2n1` (stereo not given) was tested, and the growth was 21.6% (inactive).
`Nc1nc(Cl)c2c(ncn2Cc2ccc(CCl)cc2)n1` was tested, and the growth was 94.2% (inactive).
In the case of `CCOc1ccc(/C=C/C=N/NC(N)=S)cc1`, the growth is reported as 70.1% (inactive).
In the case of `COc1cc(/C=C/C(=O)c2ccccc2O)ccc1OCCCOc1cc2c(cc1OC)C(=O)N1CCC[C@H]1C=N2`, the growth is reported as 2.66% (active).
In the case of `CC(CCc1ccccc1)NC(=O)c1n[nH]c(=O)c2ccccc12` (stereo not given), the growth is reported as 97% (inactive).
For `COc1cc(-c2nc(-c3nc4ccccc4[nH]3)cc3c2[nH]c2ccccc23)cc(OC)c1OC`, the growth was 23% (inactive).
For `O=C(/C=C/CN1CCOCC1)Nc1cc2c(Nc3ccc(F)c(Cl)c3F)ncnc2cc1OCCOC(F)F`, the growth was 49.4% (inactive).
In the case of `COc1cc(NS(C)(=O)=O)ccc1Nc1c2ccc([N+](=O)[O-])cc2nc2c(C)cccc12`, the growth is reported as 22.9% (inactive).
With `O=S(=O)(NCCCNc1cc(-c2cn(-c3ccccc3)nc2-c2cccc(O)c2)ccn1)c1cccc2ccccc12` the growth was 28.1% (inactive).
`O=c1[nH]c(-c2cn(-c3ccc(Cl)cc3)nn2)nc2ccccc12` was tested, and the growth was 52% (inactive).
In the case of `CCN(C(=O)c1cc2ccccc2[nH]1)[C@H]1CCC[C@@H](NCc2ccc(OC)cc2)C1`, the growth is reported as 92.1% (inactive).
For `COc1ccc(/C=C/C(=O)c2ccc(B(O)O)cc2)cc1O`, the growth was 1.46% (active).
For `Clc1ccc2c(c1)NC1(CCSc3ccccc31)n1nccc1-2` (stereo not given), the growth was 89.4% (inactive).
For `O=C1NC(Cc2c[nH]c3ccccc23)C(=O)N1Cc1ccc(Cl)cc1` (stereo not given), the growth was 93.4% (inactive).
For `CCCCCCCCCCC/C=C\C[C@H](O)C/C=C1/C(=O)C=C[C@@H]1C/C=C\CCCC(=O)OC`, the growth was -32% (active).

These molecules were tested on HCC-2998 colon in the same assay as above. Details: 10 µM unless noted.
`O=S(=O)(NCCCNc1nccc(-c2c(-c3ccc(F)c(O)c3)nc3sccn23)n1)c1ccc(Cl)cc1` was tested, and the growth was 112% (inactive).
For `Nc1ccc(S(=O)(=O)c2ccc(Cl)cc2)cc1`, the growth was 102% (inactive).
In the case of `O=C1OC(c2ccccc2)=N/C1=C\c1ccc([N+](=O)[O-])cc1`, the growth is reported as 108% (inactive).
In the case of `CC(Br)C(Br)c1cc2c(cc1Br)OCO2` (stereo not given), the growth is reported as 96% (inactive).
`COc1ncc(-c2ccc3ncnc(Nc4cccc(Cl)c4)c3c2)cc1NS(=O)(=O)CCN1CCOCC1` was tested, and the growth was 18.9% (inactive).
In the case of `CCCCC[C@@H]1Cc2cc(O)c(C(=O)O)c3c2[C@H](C[C@@]2(CCCO2)O3)O1`, the growth is reported as 95.9% (inactive).
With `CC(C)C[C@H](NC(=O)[C@@H](Cc1ccccc1)n1ccc(Nc2ccccc2)cc1=O)B(O)O` the growth was -83.8% (active).
For `N#CC1=C(N)n2nc(-c3ccncc3)nc2NC1c1cccc2ccccc12` (stereo not given), the growth was 105% (inactive).
For `O=c1cc(C2NCCc3c2[nH]c2ccccc32)c2c(ccc3ccccc32)o1` (stereo not given), the growth was 78.1% (inactive).
In the case of `CC(C)CCC[C@@H](C)[C@H]1CC[C@H]2[C@@H]3CC[C@H]4C/C(=N/O)CC[C@]4(C)[C@H]3CC[C@]12C`, the growth is reported as 86.3% (inactive).
With `COc1ccc(/C=C/C(=O)c2cccc(B(O)O)c2)cc1O` the growth was 54.3% (inactive).
With `O=C(NCCc1c[nH]c2ccccc12)C1Cc2ccccc2CN1C(=O)c1ccco1` (stereo not given) the growth was 164% (inactive).
`CC/C=C\C[C@H]1C/C=C2/C(=O)C(Cl)=C[C@@H]2C/C=C\CCCC(=O)O1` was tested, and the growth was -80.2% (active).
In the case of `O=C(Nc1ccc(F)cc1)c1cc([N+](=O)[O-])ccc1O`, the growth is reported as 63.9% (inactive).
`CCN(CC)CCSc1c2ccc(Cl)cc2nc2ccc(OC)cc12` was tested, and the growth was 97.3% (inactive).
With `O=[N+]([O-])c1ccc(S(=O)(=O)N2CCN(c3ccnc4cc(Cl)ccc34)CC2)c([N+](=O)[O-])c1` the growth was 106% (inactive).
For `O=[N+]([O-])c1c(S(=O)(=O)O)cc2cc(S(=O)(=O)O)ccc2c1[N+](=O)[O-]`, the growth was 99.2% (inactive).
In the case of `CC(C)C[C@H](NC(=O)Cn1ccc(NCc2ccccc2)cc1=O)B(O)O`, the growth is reported as 0.885% (active).
In the case of `N#Cc1ccc(NC(=O)c2ccc3cccnc3c2O)cc1`, the growth is reported as 44.6% (inactive).
In the case of `CCCCCCc1nc2c(c(C)nn2-c2ccccc2)c2c1CCCCC2`, the growth is reported as 106% (inactive).
For `CCOc1ccc(/C=C/C=N/NC(N)=S)cc1`, the growth was 70.1% (inactive).
For `COc1cc(/C=C/C(=O)c2ccccc2O)ccc1OCCCOc1cc2c(cc1OC)C(=O)N1CCC[C@H]1C=N2`, the growth was -16.7% (active).
`CC(CCc1ccccc1)NC(=O)c1n[nH]c(=O)c2ccccc12` (stereo not given) was tested, and the growth was 156% (inactive).
With `COc1cc(-c2nc(-c3nc4ccccc4[nH]3)cc3c2[nH]c2ccccc23)cc(OC)c1OC` the growth was 57.3% (inactive).
For `O=C(/C=C/CN1CCOCC1)Nc1cc2c(Nc3ccc(F)c(Cl)c3F)ncnc2cc1OCCOC(F)F`, the growth was 69.1% (inactive).
`COc1cc(NS(C)(=O)=O)ccc1Nc1c2ccc([N+](=O)[O-])cc2nc2c(C)cccc12` was tested, and the growth was -1.86% (active).
In the case of `O=S(=O)(NCCCNc1cc(-c2cn(-c3ccccc3)nc2-c2cccc(O)c2)ccn1)c1cccc2ccccc12`, the growth is reported as -71% (active).
For `O=c1[nH]c(-c2cn(-c3ccc(Cl)cc3)nn2)nc2ccccc12`, the growth was 90% (inactive).
In the case of `CCN(C(=O)c1cc2ccccc2[nH]1)[C@H]1CCC[C@@H](NCc2ccc(OC)cc2)C1`, the growth is reported as 78.3% (inactive).
For `COc1ccc(/C=C/C(=O)c2ccc(B(O)O)cc2)cc1O`, the growth was 49.8% (inactive).
With `Clc1ccc2c(c1)NC1(CCSc3ccccc31)n1nccc1-2` (stereo not given) the growth was 97.3% (inactive).
`O=C1NC(Cc2c[nH]c3ccccc23)C(=O)N1Cc1ccc(Cl)cc1` (stereo not given) was tested, and the growth was 131% (inactive).
With `CCCCCCCCCCC/C=C\C[C@H](O)C/C=C1/C(=O)C=C[C@@H]1C/C=C\CCCC(=O)OC` the growth was -46.5% (active).

Reference: PubChem BioAssay (NCI)
